Consider 40 compounds from ChEMBL document CHEMBL4513146, “CO-ADD screening of Karazin Kharkiv National University (Ukraine) compounds”.

Structures are written as SMILES. Potency and affinity values are given separately.

One assay relates to Staphylococcus aureus. The following applies: Concentration 32 ug.mL-1;; ASSAY_TEST Inhibition of Bacterial Growth; detection method Absorption (OD600); MEDIA CAMHB; plate type 384well; NBS; CORNING #3640; time 18 hr.
On to `O=C(Cn1nc2c(N3CCOCC3)nc3ccccc3n2c1=O)NCc1ccccc1Cl`, for which the Inhibition – broadly, the relative decrease from the control value, in per cent – is -2.26%.

As to `Cc1ccc(-c2ccc3nnc(CCC(=O)NCc4ccc(C(C)C)cc4)n3n2)cc1C`, the Inhibition is listed as 2.18%.

On to `COc1ccc(NC(=O)Cn2nc3nc(N4CCOCC4)ccn3c2=O)cc1Cl`, for which the Inhibition was found to be 7.8%.

With `Cc1ccc(CNC(=O)CSc2nnc3c4cc(-c5ccc(C)cc5)nn4ccn23)cc1`, the Inhibition is 9.17%.

With `COc1cccc(CN(c2ccc(F)c(F)c2)S(=O)(=O)c2cccn3c(C)nnc23)c1`, the Inhibition came out at 17.08%.

In the case of `CCCCOc1ccc(-c2cc3c4nnc(SCC(=O)NCc5ccccc5)n4ccn3n2)cc1`, the Inhibition is reported as -2.73%.

Take `CCc1cccc(NC(=O)Cn2c(=O)c3nnc(C(C)C)n3c3ccccc32)c1`: the Inhibition is 12.07%.

With `CCCCOc1ccc(-c2cc3c4nnc(SCC(=O)Nc5c(C)cccc5C)n4ccn3n2)cc1`, the Inhibition is given as -7.16%.

As to `Cc1ccc(Cn2nc3c(=O)n(-c4cccc(F)c4)ccn3c2=O)cc1`, the Inhibition worked out at 6.58%.

For the compound `Cc1cccc(Oc2nc3ccccc3n3c(=O)n(CC(=O)Nc4cccc(C#N)c4)nc23)c1C`, the Inhibition is -4.2%.

For `CCC(C)NC(=O)Cn1nc2n(CC(C)C)c(=O)c3ccc(C(=O)NC4CCCCC4)cc3n2c1=O` (stereo not given), the Inhibition is 7.36%.

Take `Cc1cc(C)c(C(=O)CSc2nnc3c(=O)n(-c4ccc(F)c(F)c4)ccn23)cc1C`: the Inhibition amounted to 17%.

With `Cc1ccc(NC(=O)Cn2nc3ccc(SCc4ccc(Cl)cc4)nn3c2=O)cc1`, the Inhibition is given as -0.24%.

For the compound `Cc1ccc(-n2ccn3c(SCC#N)nnc3c2=O)cc1C`, the Inhibition was 11.84%.

As for `O=C(Cn1nc2nc(Nc3ccc(F)cc3)ccn2c1=O)N1CCCc2ccccc21`, the Inhibition was 5.55%.

As for `CCCCc1ccc(NC(=O)CSc2nc3ccccc3n3c(CC)nnc23)cc1`, the Inhibition stood at 10.38%.

As to `O=C(Cn1nc2c(SC3CCCCC3)nccn2c1=O)NCc1ccc(F)cc1`, the Inhibition is on record as 3.45%.

`Cc1ccc(Sc2nccn3c(=O)n(CC(=O)N4CCN(c5ccccc5)CC4)nc23)c(C)c1`: the Inhibition is recorded as -10.57%.

In the case of `Cc1cccc(CN(c2cccc(Cl)c2)S(=O)(=O)c2cccn3c(C)nnc23)c1`, the Inhibition was determined as 9.05%.

With `O=C(Cn1nc2c(N3CCOCC3)nccn2c1=O)Nc1cccc(C(F)(F)F)c1`, the Inhibition came to 4.69%.

Consider `Cc1ccc(NC(=O)Cn2nc3ccc(SC4CCCCC4)nn3c2=O)cc1C`, for which the Inhibition is listed as -6.2%.

With `CCC(Sc1nnc2c(=O)n(-c3ccccc3)ccn12)C(=O)Nc1ccc(OC)cc1OC` (stereo not given), the Inhibition is on record as 10.76%.

On to `CCOC(=O)c1ccccc1NC(=O)Cn1nc2c(Sc3ccccc3)nccn2c1=O`, for which the Inhibition is on record as 8.61%.

`CCOc1ccc(C(=O)Cn2nc3n(Cc4ccccc4OC)c(=O)c4sccc4n3c2=O)cc1`: the Inhibition is -7.18%.

As to `COC(=O)c1ccc(NC(=O)Cn2nc3nc(N4CCCCCC4)ccn3c2=O)cc1`, the Inhibition came to 7.17%.

On to `COc1cccc(Oc2nccn3c(=O)n(CC(=O)Nc4cccc(Br)c4)nc23)c1`, for which the Inhibition is recorded as 9.05%.

For the compound `Cc1cccc(NC(=O)Cn2c(=O)c3nnc(C(C)C)n3c3ccccc32)c1`, the Inhibition is reported as 1.06%.

Turning to `Cc1nnc2ccc(S(=O)(=O)N(Cc3ccccc3F)c3cccc(F)c3)cn12`, the Inhibition turned out to be 9.15%.

With `CC(=O)c1ccc(NC(=O)Cn2nc3ccc(Sc4ccccc4)nn3c2=O)cc1`, the Inhibition turned out to be 5.54%.

In the case of `COc1ccc(-c2cc3c4nn(CC(=O)Nc5cc(C)ccc5C)c(=O)n4ccn3n2)cc1`, the Inhibition worked out at 3.16%.

For `O=C(CSc1nnc2c(=O)n(-c3ccccc3)ccn12)Nc1ccccc1F`, the Inhibition is recorded as 8.41%.

Turning to `CCCCOc1ccc(-c2cc3c4nnc(SCC(=O)Nc5ccc(C)c(F)c5)n4ccn3n2)cc1`, the Inhibition is reported as 5.13%.

`Cc1cc(C)c(NC(=O)Cn2c(=O)c3nnc(C(C)C)n3c3ccccc32)c(C)c1`: the Inhibition is 15.71%.

`Cc1nnc2ccc(S(=O)(=O)N(Cc3cc(F)cc(F)c3)c3ccccc3)cn12`: the Inhibition was found to be 12.61%.

As for `Cc1cc2nn(CC(=O)Nc3ccc(F)cc3F)c(=O)n2c(Nc2ccc(C)c(F)c2)n1`, the Inhibition was found to be 8.31%.

With `Cc1nnc2c(S(=O)(=O)N(Cc3cc(F)cc(F)c3)c3cccc(F)c3)cccn12`, the Inhibition came out at 8.19%.

With `COc1ccc(CNC(=O)Cn2nc3c(N4CCOCC4)nccn3c2=O)cc1`, the Inhibition is 22.13%.

As for `CCOc1ccccc1NC(=O)Cn1nc2c3c4c(sc3ncn2c1=O)CCCC4`, the Inhibition is reported as -4.82%.

Regarding `CCc1ccc(N(Cc2cccc(F)c2)S(=O)(=O)c2cccn3c(C)nnc23)cc1`, the Inhibition was 10.02%.

Consider `COc1ccc(C(C)NC(=O)CCc2nnc3ccc(-c4ccc(C)cc4)nn23)cc1OC` (stereo not given), for which the Inhibition stood at 4.62%.

Another assay concerns Escherichia coli. The following applies: Concentration 32 ug.mL-1;; ASSAY_TEST Inhibition of Bacterial Growth; detection method Absorption (OD600); MEDIA CAMHB; plate type 384well; NBS; CORNING #3640; time 18 hr.
For `O=C(Cn1nc2c(N3CCOCC3)nc3ccccc3n2c1=O)NCc1ccccc1Cl`, the Inhibition is listed as -4.63%.

As for `Cc1ccc(-c2ccc3nnc(CCC(=O)NCc4ccc(C(C)C)cc4)n3n2)cc1C`, the Inhibition is reported as -3.19%.

`COc1ccc(NC(=O)Cn2nc3nc(N4CCOCC4)ccn3c2=O)cc1Cl`: the Inhibition is -5.98%.

In the case of `Cc1ccc(CNC(=O)CSc2nnc3c4cc(-c5ccc(C)cc5)nn4ccn23)cc1`, the Inhibition is recorded as 0.59%.

Take `COc1cccc(CN(c2ccc(F)c(F)c2)S(=O)(=O)c2cccn3c(C)nnc23)c1`: the Inhibition is 2.94%.

As to `CCCCOc1ccc(-c2cc3c4nnc(SCC(=O)NCc5ccccc5)n4ccn3n2)cc1`, the Inhibition is -6.82%.

On to `CCc1cccc(NC(=O)Cn2c(=O)c3nnc(C(C)C)n3c3ccccc32)c1`, for which the Inhibition was 8.67%.

Regarding `CCCCOc1ccc(-c2cc3c4nnc(SCC(=O)Nc5c(C)cccc5C)n4ccn3n2)cc1`, the Inhibition is reported as -10.46%.

On to `Cc1ccc(Cn2nc3c(=O)n(-c4cccc(F)c4)ccn3c2=O)cc1`, for which the Inhibition is recorded as -11.98%.

As for `Cc1cccc(Oc2nc3ccccc3n3c(=O)n(CC(=O)Nc4cccc(C#N)c4)nc23)c1C`, the Inhibition was -5.56%.

With `CCC(C)NC(=O)Cn1nc2n(CC(C)C)c(=O)c3ccc(C(=O)NC4CCCCC4)cc3n2c1=O` (stereo not given), the Inhibition is -3.14%.

For the compound `Cc1cc(C)c(C(=O)CSc2nnc3c(=O)n(-c4ccc(F)c(F)c4)ccn23)cc1C`, the Inhibition is -3.21%.

Consider `Cc1ccc(NC(=O)Cn2nc3ccc(SCc4ccc(Cl)cc4)nn3c2=O)cc1`, for which the Inhibition was -6.34%.

As for `Cc1ccc(-n2ccn3c(SCC#N)nnc3c2=O)cc1C`, the Inhibition is -4.03%.

Take `O=C(Cn1nc2nc(Nc3ccc(F)cc3)ccn2c1=O)N1CCCc2ccccc21`: the Inhibition was -6.76%.

Turning to `CCCCc1ccc(NC(=O)CSc2nc3ccccc3n3c(CC)nnc23)cc1`, the Inhibition was -2.23%.

With `O=C(Cn1nc2c(SC3CCCCC3)nccn2c1=O)NCc1ccc(F)cc1`, the Inhibition was -3.55%.

As to `Cc1ccc(Sc2nccn3c(=O)n(CC(=O)N4CCN(c5ccccc5)CC4)nc23)c(C)c1`, the Inhibition is given as -12.78%.

Turning to `Cc1cccc(CN(c2cccc(Cl)c2)S(=O)(=O)c2cccn3c(C)nnc23)c1`, the Inhibition is -5.75%.

With `O=C(Cn1nc2c(N3CCOCC3)nccn2c1=O)Nc1cccc(C(F)(F)F)c1`, the Inhibition was -2.32%.

In the case of `Cc1ccc(NC(=O)Cn2nc3ccc(SC4CCCCC4)nn3c2=O)cc1C`, the Inhibition is recorded as -13.15%.

For `CCC(Sc1nnc2c(=O)n(-c3ccccc3)ccn12)C(=O)Nc1ccc(OC)cc1OC` (stereo not given), the Inhibition is on record as 0.69%.

In the case of `CCOC(=O)c1ccccc1NC(=O)Cn1nc2c(Sc3ccccc3)nccn2c1=O`, the Inhibition is recorded as -3.65%.

As for `CCOc1ccc(C(=O)Cn2nc3n(Cc4ccccc4OC)c(=O)c4sccc4n3c2=O)cc1`, the Inhibition was -6.25%.

With `COC(=O)c1ccc(NC(=O)Cn2nc3nc(N4CCCCCC4)ccn3c2=O)cc1`, the Inhibition is -2.48%.

For the compound `COc1cccc(Oc2nccn3c(=O)n(CC(=O)Nc4cccc(Br)c4)nc23)c1`, the Inhibition is -6.35%.

Regarding `Cc1cccc(NC(=O)Cn2c(=O)c3nnc(C(C)C)n3c3ccccc32)c1`, the Inhibition is on record as -8.16%.

For the compound `Cc1nnc2ccc(S(=O)(=O)N(Cc3ccccc3F)c3cccc(F)c3)cn12`, the Inhibition is -8.44%.

For `CC(=O)c1ccc(NC(=O)Cn2nc3ccc(Sc4ccccc4)nn3c2=O)cc1`, the Inhibition was -7.82%.

Turning to `COc1ccc(-c2cc3c4nn(CC(=O)Nc5cc(C)ccc5C)c(=O)n4ccn3n2)cc1`, the Inhibition is reported as 2.02%.

With `O=C(CSc1nnc2c(=O)n(-c3ccccc3)ccn12)Nc1ccccc1F`, the Inhibition turned out to be 1.53%.

Consider `CCCCOc1ccc(-c2cc3c4nnc(SCC(=O)Nc5ccc(C)c(F)c5)n4ccn3n2)cc1`, for which the Inhibition is listed as -2.67%.

For `Cc1cc(C)c(NC(=O)Cn2c(=O)c3nnc(C(C)C)n3c3ccccc32)c(C)c1`, the Inhibition amounted to 3.04%.

Consider `Cc1nnc2ccc(S(=O)(=O)N(Cc3cc(F)cc(F)c3)c3ccccc3)cn12`, for which the Inhibition is recorded as -1.77%.

As to `Cc1cc2nn(CC(=O)Nc3ccc(F)cc3F)c(=O)n2c(Nc2ccc(C)c(F)c2)n1`, the Inhibition is recorded as -0.48%.

With `Cc1nnc2c(S(=O)(=O)N(Cc3cc(F)cc(F)c3)c3cccc(F)c3)cccn12`, the Inhibition is reported as -6.31%.

In the case of `COc1ccc(CNC(=O)Cn2nc3c(N4CCOCC4)nccn3c2=O)cc1`, the Inhibition was found to be 3.1%.

As to `CCOc1ccccc1NC(=O)Cn1nc2c3c4c(sc3ncn2c1=O)CCCC4`, the Inhibition is given as -7.86%.

On to `CCc1ccc(N(Cc2cccc(F)c2)S(=O)(=O)c2cccn3c(C)nnc23)cc1`, for which the Inhibition is -2.48%.

For the compound `COc1ccc(C(C)NC(=O)CCc2nnc3ccc(-c4ccc(C)cc4)nn23)cc1OC` (stereo not given), the Inhibition is recorded as 2.29%.
